Active and inactive are the calls of the source. Calls follow the shape of the dose curve; as a rule, active = well fitted curve in the direction sought with a large enough effect in the repeat runs; inconclusive = weak or mixed curves; inactive = flat fitted curve, though single readings scatter.
assay: qHTS assay to test for compound auto fluorescence at 535 nm (green) in HepG2 cell free culture (AID 720686); conditions: Cell-free medium, green autofluorescence 485/535 nm; series mostly up to 91.3 µM
Source text: U.S. Tox21 Program National Center for Advancing Translational Sciences [NCATS] NIH Chemical Genomics Center [NCGC] U.S. Environmental Protection Agency [EPA] National Institutes of Environmental Health Sciences [NIEHS] National Toxicology Program [NTP] U.S. Food and Drug Administration [FDA] Tox21 Assay Overview: Compound auto fluorescence often interferes with screening of the compound library against various biological targets and signaling pathways. Some of these compounds may have fluorophoric properties. Such properties may interfere with the assay outputs resulting in false positives and/or negatives. To decrease such complications and ensure the compound activities are relevant in terms of biological response, the Tox21 10K compound library was screened for auto fluorescence. From the fluorophores used as reporter signals in our screening assays, the auto fluorescence equivalencies of compounds against three fluorophores have been evaluated: Triamterene, Fluorescein and Rose Bengal sodium for blue, green and red fluorescence, respectively. The fluorescence intensities were measured using Excitation/Emission wavelengths at 405/460nm, 485/535nm and 540/590nm for blue, green and red labels, respectively. This assay includes the green fluorescence data.
Tox21 Assay Protocol Summary: 5 uL of culture medium (MEM containing 10% FBS) per well was dispensed into black wall/clear bottom 1536-well plates using a Multidrop Combi Dispenser (ThermoFisher Scientific, Waltham, MA). After 23 nL compound or DMSO vehicle was transferred into assay plate by a pintool work station (Kalypsys, San Diego, CA), fluorescence intensities in the assay plates were measured by an Envision (PerkinElmer, Shelton, CT) plate reader using three labels for measuring blue, green and red fluorescence at […] 460, 535 and 590nm respectively.
% is scaled to controls: 0 for no effect and ±100 for the full control effect.

SMILES	outcome	fluorescence, % of fluorescein control
O=C(c1ccccc1)C1(O)CCCCC1	inactive	–
C=CC(C)(CCC=C(C)C)OC(=O)CC (stereo not given)	inactive	–
C[C@H]1C[C@H]2[C@@H]3CCC4=CC(=O)C=C[C@]4(C)[C@H]3C(=O)C[C@]2(C)[C@@]1(O)C(=O)CO	inactive	–
C[N+](C)(C)CCCCCCCCCC[N+](C)(C)C	inactive	–
c1ccc2sc(SN3CCOCC3)nc2c1	inactive	–
CC(=O)Oc1cccc(C)c1	inactive	–
CCOc1ccc2nc(S(N)(=O)=O)sc2c1	inactive	–
Cc1cccc(C)c1NC(=O)CC12CCCN1CCC2	inactive	–
O=C1NC(=O)C2CC=CCC12 (stereo not given)	inactive	–
CC1=NN(c2cc(S(=O)(=O)O)ccc2Cl)C(=O)C1N=Nc1ccccc1 (stereo not given)	inactive	–
C[N+](C)(CCOc1ccccc1)Cc1cccs1	inactive	–
CCCCCCCCN1CCCC1=O	inactive	–
C=COCC1CCC(COC=C)CC1 (stereo not given)	inactive	–
CC[N+](CC)(CC(=O)Nc1c(C)cccc1C)Cc1ccccc1 (tested in a mixture with another compound)	inactive	–
CC(C#N)(CCC(=O)O)N=NC(C)(C#N)CCC(=O)O (stereo not given)	inactive	–
OCCc1ccccn1	inactive	–
Cc1ccc(C(=O)c2ccccc2)cc1	inactive	–
CCOCC(C)O (stereo not given)	inactive	–
Cc1ncc(COP(=O)(O)O)c(C=O)c1O	inactive	–
CCCc1ncc(C[n+]2ccccc2C)c(N)n1	–	0.0635% [at 18.6 µM] (inactive)

SMILES	outcome	fluorescence, % of fluorescein control
C[N+]1(CC2COC(c3ccccc3)(c3ccccc3)O2)CCCCC1 (stereo not given)	inactive	–
c1coc(CNc2ncnc3nc[nH]c23)c1	inactive	–
CCOC(=O)CCC(=O)OCC	inactive	–
C1CCC2=NCCCN2CC1	inactive	–
CCC(C)(CN(C)C)OC(=O)c1ccccc1 (stereo not given)	–	0.0276% [at 18.6 µM] (inactive)
Nc1ccccn1	inactive	–
CCOC(=O)C1=NOC(c2ccccc2)(c2ccccc2)C1	inactive	–
CCN[C@@H]1C[C@H](N)[C@@H](OC2OC(CN)=CCC2N)[C@H](O)[C@H]1O[C@H]1OC[C@](C)(O)[C@H](NC)[C@H]1O (stereo not given in full)	inactive	–
CCC(C)(CCCC(C)C)OC(C)=O (stereo not given)	inactive	–
C=CCCC(=O)O	inactive	–
CN1[C@@H]2CC[C@H]1CC(OC(=O)C(O)c1ccccc1)C2 (stereo not given in full)	inactive	–
COc1cc(C)nc(-n2nc(C)cc2OC)n1	–	-0.0352% [at 18.6 µM] (inactive)
CN(C)[C@@H]1C(=O)C(C(=O)NCN2CCCC2)=C(O)[C@@]2(O)C(=O)C3=C(O)c4c(O)cccc4[C@@](C)(O)C3C[C@@H]12 (stereo not given in full)	inactive	–
C[C@H]1[C@H](NC(=O)/C(=N/OC(C)(C)C(=O)O)c2csc(N)n2)C(=O)N1S(=O)(=O)O (stereo in doubt)	–	0.102% [at 18.6 µM] (inactive)
CC12CCC(C(=O)C1=O)C2(C)C (stereo not given)	inactive	–
CC(N)C12CC3CC(CC(C3)C1)C2 (stereo not given)	inactive	–
COc1cccc(OC)c1C(=O)N[C@@H]1C(=O)N2[C@@H]1SC(C)(C)[C@@H]2C(=O)O	inactive	–
CCN[C@H]1C[C@H](C)S(=O)(=O)c2sc(S(N)(=O)=O)cc21	inactive	–
C[C@@H]1C[C@H]2[C@@H]3C[C@H](F)C4=CC(=O)C(Cl)=C[C@]4(C)[C@@]3(F)[C@@H](O)C[C@]2(C)[C@@]1(O)C(=O)CO	inactive	–
CCCCCC(C)N (stereo not given)	inactive	–
